# Source: PubChem (National Center for Advancing Translational Sciences (NCATS))
# Hits are enriched below; roughly 5.2% of the tested compounds scored in any of these assays.
# PLK1 PBD inh – qHTS for Inhibitors of PLK1-PDB (polo-like kinase 1 - polo-box domain): Primary Screen; Potency, µM, inactives show max response, negative = inhibition, actives largely listed as inhibitors; AID 720504, 2013; hit rate 2.8% among 360,000; Serine/threonine-protein kinase PLK1 (Homo sapiens), P53350; Plk1 PBD binding of FITC phosphopeptide, fluorescence polarization; further: series mostly up to about 57 µM; on the % scale 0 is the no-effect control and ±100 the full control effect; nearly all actives have a fitted effect of over 65% in size
# TrxR1 substrate – qHTS Assay for Substrates of Mammalian Selenoprotein Thioredoxin Reductase 1 (TrxR1): qHTS | Thioredoxin reductase 1, cytoplasmic (Rattus norvegicus), O89049 | purified TrxR1 substrate turnover, NADPH consumption readout | Potency, µM (top dose mostly 114 µM), inactives show at the highest dose activity change, negative = substrate turnover | hit rate 0.01% among 390,000 | AID 588456, 2011; further: on the % scale 0 is the no-effect control and ±100 the full control effect; nearly all actives have a fitted effect of over 50% in size
#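 Rat TrxR1, dispensed at 90 nM, was prereduced with 400 uM NADPH (final) for 5 min at ~22 deg C, then incubated with compound 15 min before 400 uM selenite. A first-read NADPH fluorescence drop versus no-compound background flagged substrates.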
# rTrxR1 inhibitor – qHTS Assay for Inhibitors of Mammalian Selenoprotein Thioredoxin Reductase 1 (TrxR1): qHTS. hit rate 1% among 390,000. recombinant rTrxR1, NADPH fluorescence consumption, selenite substrate. Thioredoxin reductase 1, cytoplasmic (Rattus norvegicus), O89049. Potency, µM (highest dose often 114 µM), for the others: at the top dose activity change, negative = inhibition, actives largely listed as inhibitors; further: on the % scale 0 is the no-effect control and ±100 the full control effect; nearly all actives have a fitted effect of over 65% in size
#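 Rat TrxR1 (90 nM in the dispensed reagent) was pre-reduced with 400 uM NADPH for 5 min at room temperature, then incubated with compound for 15 min. After 400 uM selenite was added, NADPH fluorescence (Ex 340/Em 450 nm) was followed for 8 min.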
# Sfp PPTase inh – qHTS Assay for Inhibitors of Bacillus subtilis Sfp phosphopantetheinyl transferase (PPTase); 4'-phosphopantetheinyl transferase ffp (Bacillus subtilis), Q9F4F7; Biochemical Sfp PPTase activity, qHTS; Potency, µM, for inactives: largest response in the series, negative = inhibition, hits mostly inhibitors; hit rate 3.5% among 310,000; AID 1490, 2009;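 further: the enzyme is Sfp with the accession as filed and its product quenches rhodamine fluorescence; 0% = enzyme reaction without inhibitor and -100% = no enzyme wells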
#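 Fluorescence-quenching assay: 15 nM Sfp-PPTase preincubated 15 min at room temperature with compound, then 5 uM rhodamine-CoA and 12.5 uM BHQ-2-labelled YbbR peptide added. Fluorescence (ex 525/em 598 nm) read at start and after 30 min; difference gives rate.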
# VDR inh – Inhibitors of the vitamin D receptor (VDR): qHTS. Vitamin D3 receptor (Homo sapiens), P11473. Potency, µM, inactives show max response, negative = inhibition, most hits filed as inhibitors. AID 504847, 2011. VDR-SRC2-3 peptide fluorescence polarization, 2 h. hit rate 0.93% among 400,000; further: on the % scale 0 is the no-effect control and ±100 the full control effect
#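 After 23 nl compound addition and a short centrifugation, plates sat for 2 hours at ambient temperature; polarization of fluorescence then indicated loss of VDR binding to peptide SRC2-3.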
# IDH1 R132H inh – qHTS for Inhibitors of mutant isocitrate dehydrogenase 1 (IDH1): qHTS; Isocitrate dehydrogenase [NADP] cytoplasmic (Homo sapiens), O75874; IDH1-R132H enzyme, NADPH consumption, diaphorase/resazurin fluorescence; Potency, µM (top dose mostly 76.6 µM), inactives show top-dose activity change, negative = inhibition, actives largely listed as inhibitors; hit rate 0.093% among 390,000; further: on the % scale 0 is the no-effect control and ±100 the full control effect; nearly all actives have a fitted effect of over 65% in size
# Target sequence (O75874 whole entry R132H, stated change not applied): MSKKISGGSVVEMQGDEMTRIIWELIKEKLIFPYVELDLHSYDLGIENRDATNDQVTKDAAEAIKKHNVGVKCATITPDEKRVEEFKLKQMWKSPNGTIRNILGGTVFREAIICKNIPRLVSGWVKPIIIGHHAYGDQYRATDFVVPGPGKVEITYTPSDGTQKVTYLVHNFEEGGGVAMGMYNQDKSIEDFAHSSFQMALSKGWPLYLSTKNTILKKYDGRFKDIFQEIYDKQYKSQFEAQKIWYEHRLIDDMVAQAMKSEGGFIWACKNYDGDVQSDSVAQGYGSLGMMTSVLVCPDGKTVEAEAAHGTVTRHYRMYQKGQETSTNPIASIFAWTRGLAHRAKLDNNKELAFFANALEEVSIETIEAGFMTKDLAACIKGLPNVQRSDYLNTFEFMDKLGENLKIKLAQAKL
#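 IDH1-R132H (0.5 ug/mL dispensed) in pH 7.5 Tris buffer was preincubated 30 min with compound, then given a substrate mix of 0.016 mM NADPH and 2 mM alpha-KG for 80 min at room temperature; remaining NADPH was read by diaphorase/resazurin fluorescence.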
# VDR confirm – qHTS for Inhibitors of the vitamin D receptor (VDR): Hit Validation in Primary Screen; shares compounds with VDR inh; VDR-coactivator inhibition assay, qHTS confirmation; Potency, µM, hits mostly inhibitors; hit rate 89% among 840; AID 602199, 2012
# VDR FP fluor – qHTS for Inhibitors of the vitamin D receptor (VDR): Hit Validation using a Fluorescein Assay | shares compounds with VDR inh | VDR-coactivator binding, fluorescein fluorescence polarization | hit rate 48% among 840 | Potency, µM (titrated, usually from 57.1 µM), for inactives: at the top dose activity change, negative = inhibition, usual class: inhibitors
# VDR bla – qHTS for Inhibitors of the vitamin D receptor (VDR): Hit Validation using a Beta-Lactamase Assay; shares compounds with VDR inh; VDR beta-lactamase reporter cells, FRET ratio; cells co-treated with VDR agonist LG190178; Potency, µM (series often up to 46.1 µM), for inactives: at the highest dose activity change, negative = inhibition, usual class: inhibitors; hit rate 23% among 840; further: on the % scale 0 is the no-effect control and ±100 the full control effect
# VDR cytotox – qHTS for Inhibitors of the vitamin D receptor (VDR): Hit Validation using a Cytotoxicity Assay. Potency, µM (doses to about 48.3 µM), inactives show at the highest dose activity change, negative = cytotoxicity, most hits filed as cytotoxic. hit rate 18% among 840. shares compounds with VDR inh. AID 602204, 2012. cytotoxicity counter-screen, cell viability, qHTS;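 further: plate controls were DMSO for no effect and high-concentration cycloheximide for full effect; nearly all actives have a fitted effect of over 75% in size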
# * = called active by the depositor; ? = inconclusive; · = no result shown; [ ] = remark or other dose. The call rests on the fitted dose curve; in most records, active means well fitted curve in the direction sought with a large enough effect; inconclusive means small, poorly fitted or top-dose-only effect, or another doubt; inactive means no such curve, though single readings can be large; an effect the other way counts as inactive or inconclusive. Potency means the concentration at half of the fitted maximal effect.
SMILES,PLK1 PBD inh,TrxR1 substrate,rTrxR1 inhibitor,Sfp PPTase inh,VDR inh,IDH1 R132H inh,VDR confirm,VDR FP fluor,VDR bla,VDR cytotox
Cc1cc(NC(=O)CN2C(=O)NC3(CCCCC3)C2=O)ccc1N1CCCC1,-4%,7%,20%,·,-18%,2%,·,·,·,·
CCOc1ccc(NC(=O)CN(C)C(=O)c2ccc3nc(CC)c(CC)nc3c2)cc1OCC,3%,-9%,-4%,·,-2%,7%,·,·,·,·
O=[N+]([O-])c1ccc(S(=O)(=O)c2cccc(C(F)(F)F)c2)nc1,2.7µM*,-28%,?,·,28µM*,16%,6.7*,?,16µM*,?
COc1ccc(-c2cc(C(F)(F)F)nc(S(C)(=O)=O)n2)cc1,?,6%,10µM*,-18%,40µM*,21%,18*,28µM*,?,?
COc1ccc(-n2cc(CNC3CCC(O)CC3)c(-c3cccc(F)c3)n2)cc1 (stereo not drawn),6%,20%[57.1 µM],11%[57.1 µM],?,-4%,0%,·,·,·,·
Nc1cc(S(=O)(=O)Nc2ccccc2Cl)ccc1N1CCCCC1,2.4µM*,-9%,-18%,·,?,-16%,7.1*,7.1µM*,-26%,-27%
CC(=O)N1CC=C2C(C#N)=C(N)C(C#N)(C#N)[C@H](c3ccoc3)[C@H]2C1,-12%,10%[2.29 µM],14%[2.29 µM],7%,-24%,?,·,·,·,·
Cc1ccccc1-c1noc(-c2ccc(NCC3CCCO3)c([N+](=O)[O-])c2)n1 (stereo not drawn),·,-14%,-18%,·,5%,2%,·,·,·,·
COc1cc(C2Oc3ccccc3C=C2[N+](=O)[O-])cc(OC)c1OC (stereo not drawn),4.2µM*,-9%,?,?,22µM*,-4%,17*,?,?,?
CCc1ccc(N=Nc2ccc(O)c3[nH]cnc23)cc1,0%,12%[57.1 µM],23%[57.1 µM],·,-12%,-19%,·,·,·,·
CC(C)c1ccc(/C=c2\sc3nc(-c4ccncc4)nn3c2=O)cc1,-30%,-2%,-11%,-4%,22µM*,-5%,2.7*,?,-7%,18%
NC(=O)COc1ccccc1,-3%,7%,19%,6%,-17%,0%,·,·,·,·
COc1ccc(/C=C2/C(=O)ON=C2c2ccccc2)cc1OC,1.9µM*,7%,32µM*,35µM*,40µM*,-2%,21*,?,-3%,-7%
O=C(/C=C/c1ccccc1)c1ccccc1,-11%,-8%,?,?,18µM*,0%,16*,11µM*,26µM*,?
